Out of some 48,000 compounds screened, about 13,000 (27%) showed an effect of 50% or more. This is one part of the list.
What follows are compounds tested on Wolbachia pipientis (assay: Anti-Wolbachia Cell-Based Screen). Details: 5 µM.
Format: functional
Set-up: scale not given: in the data most compounds retested in dose-response had high values
`OC1CCN([C@@H]2CCN(c3nc(-c4ccccc4)no3)C[C@H]2O)CC1` was tested, and the “Percent Effect” value was -5.249%.
With `Cc1ccc(S(=O)(=O)N2CCOCC2C#N)cc1Br` (stereo unspecified) the “Percent Effect” value was -3.449%.
For `CCc1noc(C(C)N2CCN(Cc3ncc(C(C)(C)C)o3)CC2)n1` (stereo unspecified), the “Percent Effect” value was -21.42%.
`Cn1ccnc1CN1CCCN(C(=O)c2ccc(Cl)o2)CC1` was tested, and the “Percent Effect” value was -2.733%.
`CCc1nnc(CN(C)c2nccc(CCC(F)(F)F)n2)o1` was tested, and the “Percent Effect” value was -5.519%.
`CN(C)CC(=O)N1CCC2(CC1)COCCN(Cc1ccncc1)C2` was tested, and the “Percent Effect” value was -9.31%.
With `Cc1nccnc1N1CCC2(CCCN(C3CCOCC3)C2=O)C1` (stereo unspecified) the “Percent Effect” value was 28.32%.
For `CC(C)C(=O)N1CCCC12CCN(C(=O)c1ccno1)C2` (stereo unspecified), the “Percent Effect” value was -2.946%.
For `O=C(N[C@@H]1CN(c2ncccn2)C[C@@H]2CCCO[C@@H]21)c1ccncc1.O=C(O)C(F)(F)F.O=C(O)C(F)(F)F`, the “Percent Effect” value was -5.975%.
In the case of `O=C(NCc1ccccc1F)Nc1ccn(CCN2CCOCC2)n1`, the “Percent Effect” value is reported as -47.91%.
For `CCOC(C)c1nc(Cn2cc(C)cn2)cs1` (stereo unspecified), the “Percent Effect” value was -10.7%.
`OCC1CCCCN1CCn1ccnc1-c1ccc2c(c1)OCCO2` (stereo unspecified) was tested, and the “Percent Effect” value was 3.348%.
With `Cc1ccc(C(=O)N2C[C@@H]3COC[C@]3(COCc3cccnc3)C2)cn1` the “Percent Effect” value was -15.81%.
In the case of `O=C(NCCOc1ccc2c(c1)OCO2)C1CC(=O)N(C2CC2)C1` (stereo unspecified), the “Percent Effect” value is reported as 106.6%.
`O=C1NCCN1C1CCN(Cc2ccccn2)CC1` was tested, and the “Percent Effect” value was -4.193%.
For `CCC1CCCCN1C(=O)CCn1cnc2sccc2c1=O` (stereo unspecified), the “Percent Effect” value was 3.224%.
In the case of `CNC(=O)[C@@]12CCO[C@@H]1CCN(Cc1cccc(C)c1)C2.O=C(O)C(F)(F)F`, the “Percent Effect” value is reported as 5.352%.
In the case of `CCN1CC2(CCCCN2C(=O)c2ccn(C)n2)CC1=O` (stereo unspecified), the “Percent Effect” value is reported as -5.146%.
For `CC(=O)Nc1nc(C(=O)NC(C)c2ccc3c(c2)OCCO3)cs1` (stereo unspecified), the “Percent Effect” value was 7.281%.
In the case of `Cc1ccccc1CN1C[C@@H]2COC[C@]2(CNC(=O)C2CCC2)C1.O=C(O)C(F)(F)F`, the “Percent Effect” value is reported as 116.7%.
For `COc1cccc(C(O)CN2CCN(c3cccc(C)c3)CC2)c1` (stereo unspecified), the “Percent Effect” value was 140.6%.
In the case of `CCc1ccsc1C(=O)NC(C#N)CC(C)C` (stereo unspecified), the “Percent Effect” value is reported as 102.3%.
With `Cc1ccc(NC(=O)Cc2cnc3n(C)c(=O)[nH]c(=O)n23)cc1` the “Percent Effect” value was 128%.
For `COC1CN(CCO)S(=O)(=O)c2ccccc21` (stereo unspecified), the “Percent Effect” value was 103.3%.
With `CN(CC(=O)NC(C)(C)C)Cc1nc(-c2ccccc2)c[nH]1` the “Percent Effect” value was -12.75%.
With `CCC(=O)N1CCCCC1c1nc(CN(C)C(C)=O)cc(N(C)C)n1` (stereo unspecified) the “Percent Effect” value was 86.02%.
With `CN(C)c1cnnc(N2CCN(C(=O)CCC3CCCCC3)CC2)c1` the “Percent Effect” value was 3.23%.
With `CN(C)c1cc2c(nn1)CCN(C(=O)Cc1ccc3c(c1)CCO3)C2` the “Percent Effect” value was -10.79%.
With `CC(C)=CCC1(C(=O)O)CCCN(c2ccnc(N)n2)C1` (stereo unspecified) the “Percent Effect” value was 0.6776%.
In the case of `CCC(CC)NC(=O)Cn1cc(C(N)=O)c(-c2ccccc2)n1`, the “Percent Effect” value is reported as -10.51%.
For `NC(=O)[C@H]1CCCN(c2nccc(-c3c[nH]nc3-c3cccnc3)n2)C1`, the “Percent Effect” value was 113.5%.
`Cl.Cn1cc(CNC2CCC(O)CC2)c(-c2cc3ccccc3o2)n1` (stereo unspecified) was tested, and the “Percent Effect” value was 4.474%.
`Cn1nc2c(cc1=O)CN(Cc1nnc(-c3ccco3)o1)CC2` was tested, and the “Percent Effect” value was -2.817%.
For `COc1ccc(Cl)cc1CN1CC(n2cccn2)C1`, the “Percent Effect” value was -1.811%.
`CCOc1ncccc1CN1Cc2ncccc2C1=O` was tested, and the “Percent Effect” value was 24.49%.
With `Cc1cccc(-c2ccc(C(=O)NCC3CCOC3)c(=O)[nH]2)c1` (stereo unspecified) the “Percent Effect” value was 2.342%.
With `Cn1cccc1C1CCCN1Cc1noc(C(C)(C)C)n1` (stereo unspecified) the “Percent Effect” value was 89.29%.
For `COc1cc(C)ccc1OCC(=O)NS(=O)(=O)c1cc(F)ccc1F`, the “Percent Effect” value was 4.965%.
For `COCCN(C/C=C/c1ccccc1)Cc1nccs1`, the “Percent Effect” value was -13.78%.
For `COCCNC(=O)c1ccoc1CN1c2ccccc2CC1C` (stereo unspecified), the “Percent Effect” value was -13.79%.
`Cn1ccc(C(=O)Nc2nnc(-c3ccccn3)[nH]2)cc1=O` was tested, and the “Percent Effect” value was -6.589%.
In the case of `CN1CCC(c2cccc(NCc3nccn3C)n2)CC1`, the “Percent Effect” value is reported as 108.8%.
With `Cc1ccccc1C(C)NC(=O)CN1CCN(Cc2cccs2)CC1` (stereo unspecified) the “Percent Effect” value was 6.89%.
With `CNC(=O)C1CN(c2cc(C)ncn2)CCN1Cc1ccccc1` (stereo unspecified) the “Percent Effect” value was 91.54%.
For `Cc1ccc(S(=O)(=O)N(C)CC(C)O)c(F)c1` (stereo unspecified), the “Percent Effect” value was 4.809%.
For `CC1CCCN(Cc2c(C3CCOCC3)[nH]c3ncccc23)C1` (stereo unspecified), the “Percent Effect” value was -13.09%.
For `CNc1ncc(CN(C)Cc2cc3n(n2)CCNC3)cn1`, the “Percent Effect” value was 11.28%.
For `CC(C)C(C)N(C)Cc1nnc(-c2ccco2)o1` (stereo unspecified), the “Percent Effect” value was -1.497%.
For `COCC(=O)N1CCC2(CC1)CN(CC1CC1)c1ccc(F)cc12`, the “Percent Effect” value was 102.5%.
For `Cc1noc([C@]23COC[C@H]2CN(S(=O)(=O)C2CC2)C3)n1`, the “Percent Effect” value was 7.077%.
For `Cc1noc2nc(C3CCN(CC4CCCCC4)CC3)cc(C(F)F)c12.Cl`, the “Percent Effect” value was 130.1%.
`CCN(CC)CCNC(=O)c1cc(C(C)C)nc(N2CCCC2)n1` was tested, and the “Percent Effect” value was 3.007%.
With `CC(NC(=O)Nc1cccnc1N1CCOCC1)c1ccccn1` (stereo unspecified) the “Percent Effect” value was -6.169%.
For `CC(C)(C)CN[C@@H]1CO[C@H](CNC(=O)c2cccs2)[C@H]1O`, the “Percent Effect” value was -6.649%.
`CCC(=O)N1CCC2(CC1)C(=O)N(C)CCN2Cc1csc(C)n1.O=C(O)C(F)(F)F` was tested, and the “Percent Effect” value was 115.6%.
`O=C([C@H]1C[C@@H]2CN(c3ncc(F)cn3)C[C@H]1O2)N1CCOCC1` was tested, and the “Percent Effect” value was 99.35%.
In the case of `COc1cc2c(cc1CNCc1ccnc(-n3cccn3)c1)OC(C)C2.Cl` (stereo unspecified), the “Percent Effect” value is reported as -0.5391%.
`O=C(NC1CCC(O)CC1)c1cnc2c(cnn2C2CCCC2)c1` (stereo unspecified) was tested, and the “Percent Effect” value was -3.379%.
In the case of `CCOCCC(=O)NCc1ccnc(NC2CC2)c1`, the “Percent Effect” value is reported as -81.15%.
With `Cc1cccc(CN2CCc3ncnc(Oc4cccnc4)c3CC2)n1` the “Percent Effect” value was 126.9%.
In the case of `O=C(O)c1coc(COc2cccc(F)c2)n1`, the “Percent Effect” value is reported as 4.925%.
With `CCc1nc(CCn2ccnc2-c2nccn2C)no1` the “Percent Effect” value was -9.052%.
For `NC(=O)CCCNC(=O)COc1ccccc1C(F)(F)F`, the “Percent Effect” value was 8.512%.
With `CCc1cc(N2CCC(NCc3ccc(C)o3)CC2)ncn1` the “Percent Effect” value was 91.75%.
For `O=C(NCc1ccoc1)Nc1ccc(CN2CCOC2=O)cc1`, the “Percent Effect” value was -1.544%.
`COc1cccc(S(=O)(=O)N2C[C@H](OC)[C@]3(CCCO3)C2)c1` was tested, and the “Percent Effect” value was 151.5%.
